# About 3,300 (8.5%) of roughly 39,000 compounds were called active. This is one part of a sample in which actives are shown more often than they occur.
# Test system: HepG2
# Test: cytotoxicity call (relative viability < 0.9)
# Conditions: 10 µM
row,Structure (SMILES),cytotoxicity call
1,CC(C)=Cc1ccc(C#N)c(=S)[nH]1,inactive
2,C[C@H](CO)N1C[C@H](C)[C@H](CN(C)S(=O)(=O)c2cccs2)Oc2ccc(NC(=O)c3ccncc3)cc2C1=O,inactive
3,C[C@@H]1CN([C@@H](C)CO)C(=O)c2cc(NS(=O)(=O)c3ccc(Cl)cc3)ccc2O[C@@H](C)CCCCO[C@H]1CN(C)C(=O)c1ccccc1,inactive
4,C[C@H]1CN([C@@H](C)CO)C(=O)c2cc(C#Cc3ccncc3)cnc2O[C@@H]1CN(C)S(=O)(=O)c1ccccc1F,active
5,CC(C)N1C[C@H](C)[C@@H](CN(C)Cc2ccc(Oc3ccccc3)cc2)Oc2c(NC(=O)c3cccnc3)cccc2C1=O,inactive
6,C[C@H]1CN([C@@H](C)CO)C(=O)c2cccc(NC(=O)C3CCOCC3)c2O[C@H]1CN(C)C(=O)NC1CCCCC1,inactive
7,NCCn1nc([C@H]2CCN(C(=O)c3csc4c3CCCC4)C2)c2nccnc21,inactive
8,CC(C)NC(=O)N(C)C[C@@H]1Oc2ccc(NC(=O)Nc3ccc4c(c3)OCO4)cc2C(=O)N([C@H](C)CO)C[C@@H]1C,inactive
9,C/C=C/c1ccc2c(c1)O[C@H](CN(C)Cc1ccc(C(=O)O)cc1)[C@@H](C)CN([C@@H](C)CO)S2(=O)=O,inactive
10,C[C@@H]1CN([C@H](C)CO)C(=O)c2cc(NC(=O)c3ccccc3)ccc2O[C@@H](C)CCCCO[C@H]1CN(C)Cc1ccc(C(F)(F)F)cc1,inactive
11,Cc1c(-c2ccc(C(N)=O)c3[nH]c4cc(C(C)(C)O)ccc4c23)cccc1-n1cnc2ccccc2c1=O,active
12,C[C@@H]1CN([C@H](C)CO)C(=O)c2cc(NS(=O)(=O)c3cccs3)ccc2O[C@@H](C)CCCCO[C@@H]1CN(C)C(=O)NC1CCCCC1,active
13,C[C@@H]1CN([C@@H](C)CO)C(=O)CCCn2nncc2CO[C@@H]1CN(C)C(=O)Nc1ccccc1C(F)(F)F,inactive
14,O=C(c1cccs1)N1c2ccccc2Sc2ccccc21,inactive
15,CCn1c(=O)cc(N2CCC(C)CC2)[nH]c1=O,inactive
16,O=C(/C=C/c1cccc(-c2cn(CC(=O)N3CCC4(CC3)C(=O)NCN4c3ccccc3)nn2)c1)NO,inactive
17,C[C@H](CO)N1C[C@H](C)[C@H](CN(C)S(=O)(=O)c2ccc(Cl)cc2)Oc2ccc(NC(=O)C3CC3)cc2CC1=O,inactive
18,C[C@H]1CCCCO[C@H](CN(C)Cc2ccc(C(=O)O)cc2)[C@@H](C)CN([C@@H](C)CO)C(=O)c2cc(NS(=O)(=O)c3ccccc3)ccc2O1,inactive
19,O=C(CCCCCNC(=O)OCc1ccc(CO[C@@H]2C[C@H](c3ccc(Br)cc3)C=C(C(=O)N3CCN(Cc4ccccc4)CC3)O2)cc1)NO,inactive
20,C[C@@H]1CN([C@@H](C)CO)C(=O)c2cc(NC(=O)Nc3ccc(F)cc3)ccc2O[C@H]1CN(C)CC1CCCCC1,inactive
21,C[C@@H]1CCCCO[C@H](CN(C)CC2CCCCC2)[C@H](C)CN([C@H](C)CO)C(=O)c2cc(NS(=O)(=O)c3cccs3)ccc2O1,inactive
22,C[C@@H]1CN([C@@H](C)CO)C(=O)c2cc(NC(=O)Nc3cccc4ccccc34)ccc2O[C@@H](C)CCCCO[C@@H]1CN(C)S(=O)(=O)c1ccc(F)cc1,inactive

row,Structure (SMILES),cytotoxicity call
1,COC(=O)c1c(CC[C@@H](CO)NC(=O)NCCn2cc(C3(O)CCCC3)nn2)oc(C(C)=O)c1C(=O)OC,inactive
2,Cc1noc(C)c1S(=O)(=O)Nc1ccc2c(c1)C(=O)N([C@H](C)CO)C[C@@H](C)[C@@H](CN(C)Cc1ccc(Cl)c(Cl)c1)OCCCC[C@H](C)O2,active
3,COc1ccc(S(=O)(=O)Nc2ccc3c(c2)CC(=O)N([C@H](C)CO)C[C@@H](C)[C@H](CN(C)S(=O)(=O)c2cn(C)cn2)O3)cc1,inactive
4,COc1ccc2nc3cc(Cl)ccc3c(Nc3cc(CN4CCCC4)c(O)c(CN4CCCC4)c3)c2n1.O=P(O)(O)O.O=P(O)(O)O.O=P(O)(O)O.O=P(O)(O)O,active
5,C[C@H](CO)N1C[C@H](C)[C@H](CN(C)C(=O)Nc2ccc3c(c2)OCO3)Oc2ccc(NS(C)(=O)=O)cc2CC1=O,inactive
6,COc1ccc(S(=O)(=O)Nc2ccc3c(c2)CC(=O)N([C@H](C)CO)C[C@H](C)[C@H](CN(C)Cc2ccc(Oc4ccccc4)cc2)O3)cc1,active
7,Cc1noc(C)c1S(=O)(=O)Nc1ccc2c(c1)CC(=O)N([C@H](C)CO)C[C@@H](C)[C@@H](CN(C)S(=O)(=O)c1cccs1)O2,inactive
8,C[C@H](CO)N1C[C@H](C)[C@H](CN(C)Cc2ccc(Cl)c(Cl)c2)OCCCC[C@H](C)Oc2ccc(NC(=O)C3CCCCC3)cc2C1=O,inactive
9,Cc1cc(C(=O)Nc2cccc3c2O[C@@H](CN(C)S(=O)(=O)c2cccs2)[C@@H](C)CN([C@@H](C)CO)C3=O)n(C)n1,inactive
10,C[C@@H]1CN([C@@H](C)CO)C(=O)c2cc(NC(=O)CCCN(C)C)ccc2O[C@@H](C)CCCCO[C@H]1CN(C)Cc1ccc(C(F)(F)F)cc1,inactive
11,C[C@H](CO)N1C[C@H](C)[C@@H](CN(C)C(=O)N[C@H](C)c2ccccc2)OCc2ccccc2-c2c(n(C)c3ccccc23)C1=O,inactive
12,Cc1ccccc1NC(=O)CC(C)C,inactive
13,O=C(Nc1ccn([C@H]2O[C@H](CO)[C@@H](O)[C@@H]2O)c(=O)n1)c1ccccc1,inactive
14,C[C@@H]1CN([C@H](C)CO)C(=O)c2cccc(NS(=O)(=O)c3ccc(F)cc3)c2O[C@@H]1CN(C)S(C)(=O)=O,inactive
15,C[C@@H]1CN([C@@H](C)CO)C(=O)c2cc(NS(=O)(=O)c3cn(C)cn3)ccc2O[C@@H]1CN(C)S(=O)(=O)c1ccc(Cl)cc1,inactive
16,CN1C(=O)c2cc(NC(=O)c3cscn3)ccc2OC[C@@H]2O[C@H](CC(=O)N3CCOCC3)CC[C@@H]21,inactive
17,CC(C)(C)[S@](=O)N1Cc2cc(C(=O)NCc3ccc4c(c3)OCO4)nc(-c3cccc(-c4cccnc4)c3)c2[C@@H]1CCO,inactive
18,COc1ccc(C#Cc2ccc3c(c2)O[C@@H](CN(C)C(=O)c2ccccn2)[C@H](C)CN([C@@H](C)CO)S3(=O)=O)cc1,inactive
19,Cc1ccc(S(=O)(=O)Nc2ccc3c(c2)C(=O)N([C@H](C)CO)C[C@H](C)[C@@H](CN(C)C(=O)Nc2ccc4c(c2)OCO4)OCCCC[C@H](C)O3)cc1,inactive
20,COc1ccc(NC(=O)N(C)C[C@H]2Oc3ccc(NS(C)(=O)=O)cc3CC(=O)N([C@@H](C)CO)C[C@H]2C)cc1,inactive
21,NC[C@@](O)(CS(=O)(=O)O)c1ccc(Cl)cc1,inactive
